# Screening results (PubChem BioAssay)
# BRCT PPI green = inhibitors of human BRCA1 BRCT-phosphoprotein interaction (green fluorophore). P38398. BRCA1 BRCT-phosphopeptide binding, green fluorescence polarization. Potency, µM (titrated, usually from 76.9 µM), for the others: at the top dose activity change, negative = inhibition, actives largely listed as inhibitors. 75,000 compounds, 0.05% hits;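 note: potency is the fitted concentration of half-maximal effect; plate controls were peptide without protein for full effect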
#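 Fluorescence polarization: His-tagged BRCT (~35 kDa BRCA1 C-terminus, 250 nM) bound to 100 nM fluorescein-labeled phosphorylated 10-aa BACH1 peptide, pH 7.3 phosphate buffer with DTT and Tween 20. Compounds incubated 12 min at room temperature; inhibition read as lowered polarization.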
# ERK AVP block = inhibitors of vasopressin-stimulated ERK signaling pathway; HEK293-V1b, vasopressin-stimulated pERK AlphaScreen; Potency, µM (highest dose often 57.5 µM), without a hit: at the highest dose activity, negative = inhibition, usual class: inhibitors; 72,000 compounds, 0.99% hits; AID 995; note: potency is the fitted concentration of half-maximal effect; % is set by controls: 0 for no effect and ±100 for the full control effect; nearly all actives have a fitted effect of over 55% in size
#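 Overnight-seeded V1b-HEK293 cells in 1% FBS got compound, then vasopressin (25 nM final, 5 min, 37C), then lysis buffer. AlphaScreen detection of phospho-ERK; activity normalized to basal and full-stimulation controls.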
# TsaE inh = YjeE (TsaE) inhibition, E. coli | P0AF67 | purified YjeE enzyme, qHTS inhibition assay | Potency, µM | 71,000 compounds, 0.05% hits
#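 Purified YjeE (10 uM) with BODIPY Texas Red-labeled ADP probe (2 uM); compounds pin-transferred, 15 min at room temperature. Binding inhibition read as decreased fluorescence polarization; ADP titration as control.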
# BRCT PPI red = disrupts BRCA1 BRCT binding to phosphoprotein, red fluorophore readout | AID 892 | P38398 | Potency, µM (top dose mostly 76.9 µM), for the others: at the top dose activity change, negative = inhibition, hits mostly inhibitors | BRCT-phosphopeptide binding, red fluorescence polarization | 75,000 compounds, 0.03% hits; note: % is set by controls: 0 for no effect and ±100 for the full control effect
#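 Fluorescence polarization: 100 nM His-tagged BRCA1 BRCT with 100 nM TAMRA-labelled phospho-BACH1 decapeptide, phosphate buffer pH 7.3 with 150 mM NaCl, DTT, 0.01% Tween 20; 12 min RT. Binding inhibition seen as FP decrease.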
# Pol III holo inh = blocks replication by bacterial DNA polymerase III holoenzyme | 71,000 compounds, 0.25% hits | reconstituted DNA polymerase III holoenzyme replication, biochemical | Potency, µM (top dose mostly 57.1 µM), for the others: at the top dose activity change, negative = inhibition; note: potency is the fitted concentration of half-maximal effect; % is set by controls: 0 for no effect and ±100 for the full control effect
#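 Reconstituted *E. coli* holoenzyme (0.35 nM Pol III, 1 nM beta, 154 nM SSB, 2 nM primase) was preincubated with compound for 15 min at RT. Synthesis on 1.4 nM ssM13Gori ran 35 min, then was stopped with PicoGreen/EDTA and read as dsDNA fluorescence.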
# USP2a inhib = USP2a (human) protease inhibition; USP2a enzymatic assay, qHTS inhibition; Potency, µM (top dose mostly 38.3 µM), inactives show top-dose activity change, negative = inhibition, usual class: inhibitors; 60,000 compounds, 0.1% hits; AID 927; note: potency is the fitted concentration of half-maximal effect; nearly all actives have a fitted effect of over 60% in size
#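 USP2 core (20nM final) preincubated 30 min RT with compound, then Ub-PLA2 20nM and NBD C6-HPC 20uM final added; buffer 20mM Tris-HCl pH 8.0, 2mM CaCl2. Fluorescence Ex 460/Em 535 read at 0 and 2.5 h; normalized to NEM.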
# Numbers without * were called inactive; i = inactive; ? = inconclusive; . = no result given; ! = not active in a repeat; [ ] = dose if it differs, or a comment. An excerpt weighted towards active compounds, which were near 1.3% of everything screened. Calls come from the whole dose curve; as a rule, active = well fitted curve in the direction sought with a large enough effect; inconclusive = small, poorly fitted or top-dose-only effect, or another doubt; inactive = no such curve, though single readings can be large; an effect the other way counts as inactive or inconclusive.
SMILES,BRCT PPI green,ERK AVP block,TsaE inh,BRCT PPI red,Pol III holo inh,USP2a inhib
O=[N+]([O-])c1ccc(Cl)c(CNc2ncnc3c2ncn3[C@@H]2CCCCO2)c1,-3%[15.4 µM],6%[11.5 µM],i,1%[15.4 µM],-11%[11.4 µM],.
NC(N)=N[C@H](CCC(=O)O)C(=O)O,-4%,-3%,i,-2%,1%,-2%
COC(=O)c1cc(-c2c[nH]c3ccccc23)n[nH]1,-5%,-15%,i,-1%,-3%,2%
Cn1nc(-c2ccc(OCC(=O)Nc3cccnc3)cc2)c2ccccc2c1=O,3%,32µM*,i,0%,-2%,22%
Brc1ccc2c(c1)c1nc3ccccc3nc1n2CCN1CCOCC1,-3%,32µM*,i,2%,-20%,.
COc1ccc(-c2nnc3n2N=C(c2ccccc2)CS3)cc1OC,-2%,3%,i,0%,-17%,0%
O=c1[nH]c(SCc2c(Cl)c(Cl)c(Cl)c(Cl)c2Cl)nc(=S)[nH]1,2%[15.4 µM],5%[11.5 µM],i,0%[15.4 µM],-5%[11.4 µM],.
COc1cc(CNc2ccc(C)c(C)c2)cc(OC)c1OC,1%,40µM*,i,0%,-9%,-1%
C[C@H](NC(=O)/C(C#N)=C/c1ccc(O)c(O)c1)c1ccccc1,-2%,10µM*,i,-1%,-8%,-15%
COc1ccc(OC)c(Nc2cc(C)nc3ccccc23)c1,0%,-8%,i,-1%,-2%,1%
C[C@H]1CN(CCO)CCN1c1ccccc1,-1%[15.4 µM],48%[11.5 µM],i,2%[15.4 µM],-10%[11.4 µM],.
N#CC(C#N)=C(N)/C(C#N)=C/c1ccc(O)cc1,17%,13µM*,i,-2%,-2%,-14%
CCc1ccc2oc(-c3cccc(NC(=O)c4cccnc4)c3)nc2c1,-1%,25µM*,i,-1%,2%,37%
COc1ccccc1-n1c(=O)oc2ccc(Cl)cc2c1=O,2%,20µM*,i,-1%,-3%,0%
C/C=C\C1=C(CO)C(=O)[C@@H]2OC2C1=O (some centres undefined),-4%[15.4 µM],2%[11.5 µM],.,-2%[15.4 µM],.,.
COc1cccc(-c2nccc(NCc3cccc(C)c3)n2)c1,4%,-28%,i,-1%,-10%,?
Oc1ccc(-c2nc(-c3ccc(F)cc3)c(-c3ccncc3)[nH]2)cc1,-2%,7.9µM*,i,-5%,-2%,23%
O=C1C2C3C=CC(C3)C2C(=O)N1c1ncn[nH]1 (centres undefined),0%,-6%,i,0%,13µM*,0%
CC1CCC2C(=O)N3C(CCC(C)C3c3ccc(-c4ccco4)cc3)C(=O)N2C1c1ccc(-c2ccco2)cc1 (centres undefined),-2%[15.4 µM],35%[11.5 µM],.,-7%[15.4 µM],.,.
C[C@@]12CCC(=O)C=C1CC[C@H]1[C@@H]2[C@@H](O)C[C@]2(C)[C@@H]1CC[C@@]2(O)C(=O)CO,-2%[15.4 µM],13%[11.5 µM],i,-3%[15.4 µM],-7%[11.4 µM],.
COc1cccc(-c2cc(NCc3cccc(C)c3)ncn2)c1,-2%,?,i,-1%,-11%,-14%
O=C(O)c1ccc(Cl)c(S(=O)(=O)Nc2ccccc2F)c1,-3%,.,.,-3%,.,.
CN1CCN(S(=O)(=O)c2ccc(SCCOc3ccccc3)nc2)CC1,-1%,25µM*,i,0%,?,2%
CN1CCN(C(=O)c2ccc(-n3c(=O)c(=O)[nH]c4ccccc43)cc2)CC1,-4%,.,.,-5%,.,.
Cc1cccc2cc(CN(Cc3ccco3)S(=O)(=O)c3ccc4c(c3)OCCO4)c(=O)[nH]c12,1%,10µM*,i,0%,10%,26%
SMILES,BRCT PPI green,ERK AVP block,TsaE inh,BRCT PPI red,Pol III holo inh,USP2a inhib
CCOC(=O)OCC1OC(C#Cc2ccccc2)C=CC1OC(=O)OCC (centres undefined),-1%[15.4 µM],-3%[11.5 µM],.,2%[15.4 µM],.,.
Cc1nc(N=Nc2cc(S(=O)(=O)O)c3cc([N+](=O)[O-])cc(S(=O)(=O)O)c3c2)c(COP(=O)(O)O)c(C=O)c1O,?,?,i,-27%,32µM*,13%
CCOc1ccc2nc3cc(N=Nc4ccc(N)nc4N)ccc3c(N)c2c1,-6%[15.4 µM],-2%[11.5 µM],i,-3%[15.4 µM],3.2µM*,.
COc1ccc(N2CCn3c2nc2c3c(=O)n(CCCc3ccccc3)c(=O)n2C)c(OC)c1,1%,13µM*,i,-2%,-2%,16%
COc1ccc(Cl)cc1-c1nc(-c2ccc(NC(=O)c3ccncc3)cc2)no1,-2%,-21%,i,1%,-7%,15%
COc1ccccc1-c1cc(NCc2cccc(C)c2)ncn1,-1%,?,i,0%,-4%,32%
O=C(O)c1nnsc1-c1ccc(-c2snnc2C(=O)O)cc1,-1%[15.4 µM],18%[11.5 µM],i,1%[15.4 µM],-7%[11.4 µM],.
CC(C)[C@@H]1OC(=O)C=CC=CC=CC=CC=CC[C@@H](O)[C@H](C)[C@@H](O)C[C@H](O)C[C@H](O)C[C@H](O)C[C@H](O)C[C@H](O)C[C@H](O)C=C[C@@H]1C,.,.,i,.,-11%[11.4 µM],.
CC(=O)OC[C@@H]1O[C@@H](Oc2cc(OC(C)=O)c3c(=O)cc(-c4ccc(OC(C)=O)c(OC(C)=O)c4)oc3c2)[C@H](OC(C)=O)[C@H](OC(C)=O)[C@@H]1OC(C)=O,.,.,i,.,-4%,.
c1coc(-c2nc(-c3ccco3)c(-c3ccco3)nc2-c2ccco2)c1,13µM*,-17%,i,?,1.6µM*,?
Cc1cc(N2CCN(C)CC2)nc2ccc(NC(=O)c3ccc4c(c3)OCO4)cc12,1%,13µM*,i,-1%,-10%,24%
Cc1c(N=CC=Nc2c(C)n(C)n(-c3ccccc3)c2=O)c(=O)n(-c2ccccc2)n1C,-2%,-11%,i,-1%,-1%[11.4 µM],-1%[7.66 µM]
CCCCNC(=O)c1ccc2nc(-c3ccco3)c(-c3ccco3)nc2c1,-4%,-29%,?,-11%,16µM*,.
O=C(Nc1cccc(F)c1)N1CC=C(n2c(=O)[nH]c3ccccc32)CC1,2%,20µM*,i,-1%,3%,5%
CC(CN(C)C)NC(=O)c1ccc(Cc2nc3ccccc3[nH]2)cc1 (centres undefined),1%,.,.,0%,.,.
Cc1cccc(-n2nnnc2SC(C)C(=O)NCCC2=CCCCC2)c1 (centres undefined),1%,-6%,i,-1%,-2%,-3%
CC(=O)O[C@@H]1CC[C@]2(C)[C@H]3CC[C@]4(C)[C@H](C[C@H]5CCCC[C@@]54C(C)=O)[C@@H]3CC(=O)[C@@]2(O)C1,.,.,i,.,0%,.
O=C(NCC1CCCO1)c1sc(=S)n2c1[nH]c(=O)c1ccc(C(=O)N3CCCCC3)cc12 (centres undefined),-6%,16%,i,-18%,-6%,2µM*
CC#C[C@@]1(O)CC[C@@H]2[C@@H]3CCC4=CC(=O)CCC4=C3[C@@H](c3ccc(N(C)C)cc3)C[C@]21C,.,.,i,.,-2%,.
O=C(Nc1ccccc1)N1CC=C(c2ccc(F)cc2)CC1,-5%,-10%,i,-1%,-3%,13%
c1ccc2c(NC3CCNCC3)nc(-c3ccoc3)nc2c1,-1%,-1%,i,-1%,-16%,-9%
